# Screens from PubChem BioAssay.
# ALOX12 inhib: 12-hLO (ALOX12) enzyme inhibition. P18054. purified 12-hLO, xylenol orange hydroperoxide absorbance. 150,000 compounds, 0.12% hits. AID 1452. Potency, µM (top dose mostly 57.1 µM), for inactives: at the highest dose activity change, negative = inhibition, actives largely listed as inhibitors; note: potency is the fitted concentration of half-maximal effect; nearly all actives have a fitted effect of over 55% in size
#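 Purified human 12hLO (150 nM), preincubated 15 min with compound, then 40 uM arachidonic acid for 30 min, room temperature, Hepes pH 7.0 with 0.01% Triton X-100. Hydroperoxide detected by ferrous iron/xylenol orange; 573/405 nm absorbance ratio gives reaction progress.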
# IMPase Li inh: cell-permeable IMPase inhibitors with lithium potentiation; Potency, µM (doses to about 59.4 µM), inactives show at the highest dose activity, negative = IMPase inhibition, actives largely listed as inhibitors; CHO-M1 cells, IP1 TR-FRET (IP-One), carbachol + lithium; 210,000 compounds, 0.35% hits;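 note: IP1 builds up when IMPase is blocked and the TR-FRET signal falls; potency is the fitted concentration of half-maximal effect; plate controls were basal vehicle for no effect and high inhibitor control for full effect; nearly all actives have a fitted effect of over 50% in size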
#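 CHO cells stably expressing M1 receptor (2000/well, cultured 16–30 h) treated 30 min at 37C with compound plus low lithium. Cytosolic IP1 by TR-FRET (665/620 ratio and 620 channel) after 10 min lysis; AC50 by Hill fit.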
# IMPase inh: cell-permeable inhibitors of inositol monophosphatase (IMPase); CHO-M1 cells, IP1 accumulation, HTRF TR-FRET ratio; 120,000 tested, under 10 active; inhibition (IP1 accumulation), % at 46.1 µM; active = well fitted curve in the direction sought with a large enough effect in the signal ratio, not every such curve was filed as active; inconclusive = small, poorly fitted or top-dose-only effect, or a change in a side signal; inactive = no such curve, though single readings can be large or run the other way; the % refers to the signal ratio;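 note: cells stimulated with carbachol in lithium chloride buffer; plate controls were DMSO basal wells for no effect and reference inhibitor wells for full effect; higher means more IMPase inhibition seen as more IP1 and lower FRET ratio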
#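 CHO-M1 cells (CHO stably expressing M1 receptor), compound up to 46 uM final, stimulated with carbachol (50 uM as added) in buffer with 50mM LiCl, pH 7.4, 30 min at 37C. Cytosolic IP1 read by TR-FRET; AC50 from Hill fits.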
# PNC inhibitor: blocks assembly of the perinucleolar compartment; PC3M PTB-GFP, PNC prevalence imaging, 16 h; hits give low values; activity change (PNC), negative = inhibition, % at 10 µM; 140,000 compounds, 3.1% hits; AID 2417;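 active = readout at or below -70, meaning at least 70% loss of cells showing the perinucleolar compartment, a nuclear body marking cancer cells; inconclusive = readout between -30 and a set limit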;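 note: plate controls were DMSO wells for no effect and camptothecin positive control wells for full effect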
#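 PC3M cells stably expressing PTB-GFP, 750–1000 cells/well, treated 16 h at 37 °C with compound (23 nl of library stock), in duplicate. After paraformaldehyde fixation and Hoechst stain, imaged at 20x; PNC prevalence scored by image analysis.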
# 15-hLO-2 inh: 15-hLO-2 (ALOX15B) enzyme inhibition; O15296; purified 15hLO-2, xylenol orange hydroperoxide absorbance; Potency, µM (top dose mostly 57.1 µM), for the others: top-dose activity change, negative = inhibition, most hits filed as inhibitors; 110,000 compounds, 0.56% hits; note: potency is the fitted concentration of half-maximal effect; nearly all actives have a fitted effect of over 60% in size
# Target sequence (O15296 whole entry, looked up): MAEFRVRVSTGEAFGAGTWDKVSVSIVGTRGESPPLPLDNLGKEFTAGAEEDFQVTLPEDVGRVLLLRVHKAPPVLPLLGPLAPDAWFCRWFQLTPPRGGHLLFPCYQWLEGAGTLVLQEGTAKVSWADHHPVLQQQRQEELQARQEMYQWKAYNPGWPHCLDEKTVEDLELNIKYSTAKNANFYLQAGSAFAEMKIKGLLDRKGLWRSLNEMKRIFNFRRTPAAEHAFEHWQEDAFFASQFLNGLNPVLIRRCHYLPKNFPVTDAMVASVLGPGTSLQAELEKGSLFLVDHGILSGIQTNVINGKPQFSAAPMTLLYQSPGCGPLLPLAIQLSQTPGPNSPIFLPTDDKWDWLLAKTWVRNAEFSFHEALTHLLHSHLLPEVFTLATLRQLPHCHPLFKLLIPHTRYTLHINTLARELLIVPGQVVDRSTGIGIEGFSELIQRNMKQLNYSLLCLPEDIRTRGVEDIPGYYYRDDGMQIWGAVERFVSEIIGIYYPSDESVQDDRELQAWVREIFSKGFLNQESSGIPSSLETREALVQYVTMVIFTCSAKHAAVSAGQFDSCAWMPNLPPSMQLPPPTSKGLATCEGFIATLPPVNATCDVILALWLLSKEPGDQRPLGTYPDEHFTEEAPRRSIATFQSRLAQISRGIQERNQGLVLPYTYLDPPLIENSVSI
#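 Enzyme 50 nM, AA 45 uM, 25 mM Hepes pH 7.5 + 0.01% Triton X-100; cpd preinc 15 min RT, rxn 90 min RT; stop/detect with 200 uM XO + 300 uM Fe(II) in 50 mM H2SO4, 30 min; A573/A405.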
# * hit, by the source's call; ? = inconclusive; nt = not tested or not shown; [ ] = remark or other dose. The sample as a whole holds a higher share of hits than the screen did. Unless noted, calls come from the whole dose curve; as a rule, active = well fitted curve in the direction sought with a large enough effect; inconclusive = small, poorly fitted or top-dose-only effect, or another doubt; inactive = no such curve, though single readings can be large; an effect the other way counts as inactive or inconclusive. Unless noted, % is set by controls: 0 for no effect and ±100 for the full control effect.
SMILES,ALOX12 inhib,IMPase Li inh,IMPase inh,PNC inhibitor,15-hLO-2 inh
COc1ccccc1C1CN(c2ccc(F)cc2F)N=C1c1cccs1 (stereo not given),-17%,14µM*,-26,-94*,-6%
CNC(=O)c1sc(-c2ccc(Cl)cc2)nc1C,-3%,-23%[38.3 µM],-16,-90*,-3%
Cc1cc(C)nc(SCC(=O)Nc2ncc(Cc3ccc(Cl)c(Cl)c3)s2)n1,3%,6%,nt,-113*,nt
CC1(C)CC(=O)c2c(oc3c(Cl)cc(NS(=O)(=O)c4ccc(Cl)cc4)cc23)C1,nt,nt,-1,nt,nt
COCC(=O)N1CCC2(CC1)CCN(c1ncccn1)CC2,2%,6%,nt,nt,2%
Cc1nc(CCNC(=O)Cc2ccc(Cl)cc2)cs1,2%,0%[38.3 µM],-2,-90*,-1%
Cc1nc2ccccc2n1S(=O)(=O)N(C)C,6%,5%[38.3 µM],0,?,15%
Cc1cc(C)cc(-n2c(C)cc(C=C(C#N)C#N)c2C)c1,4%,10µM*,0,8,-6%
Nc1nc2c(nc(Sc3ccc(Cl)cc3)n2C2OC(CO)C(O)C2O)c(=O)[nH]1 (stereo not given),-7%,3%,nt,nt,-14%
O=C1NC2(CCCCC2)NN1c1ccccc1,4µM*,-25%[38.3 µM],-6,5,?
CN(C)CCCCNC(=O)c1ccc(-n2c(=O)c(=O)[nH]c3ccccc32)cc1,-3%,nt,nt,nt,nt
C[C@H]1Cc2c(-c3ccccc3)nc3c(c2CO1)CN(C(=O)Nc1cccc(C#N)c1)CC3,-1%[11.4 µM],10%,nt,nt,nt
COCCN(C(=O)Nc1ccc(OC)cc1OC)C1CCN(C(C)C)CC1,2%,9%[38.3 µM],1,-18,8%
Cc1nc(NC2CCCCC2)c2nc(-c3ccccc3)n(CC3CCN(C)CC3)c2n1,-7%,-8%,nt,nt,45%
Cc1cccc(-n2c(SCC(=O)Nc3ncc(Cl)cc3Cl)nc3ccccc32)c1,1%,10%,6,-108*,nt
Cc1ccc(CS(=O)(=O)Cc2ccc(C(=O)NCC3CCCO3)o2)cc1 (stereo not given),1%,-7%[38.3 µM],1,63,-6%
CC(=O)NC1=NN(C(C)=O)C(c2cccs2)S1 (stereo not given),5%,7%,2,-100*,nt
O=C(COc1ccc2c(c1)CCC2)N1CCc2ccccc21,-8%,11%[38.3 µM],9,-81*,-8%
COC(=O)NNC(=O)COc1ccc2ccccc2c1Br,-1%,?,nt,-82*,nt
Cc1nnc(NC(=O)CSc2nc3ccccc3o2)s1,-3%,1%,2,-5,nt
OC(COCc1cccs1)CN1CCN(c2ccccc2Cl)CC1 (stereo not given),3%,9%,5,-15,nt
COc1cc(/C=C(\NC(=O)c2ccccc2)C(=O)Nc2cccc(O)c2)c([N+](=O)[O-])cc1OC,-14%,2%[38.3 µM],1,13,-7%
O=C(c1cc(Br)ccc1O)c1cc(Br)ccc1O,1%[11.4 µM],9%,nt,nt,-12%[11.4 µM]
CCOc1cc(NC(=S)Nc2cccc(OC)c2)c(OCC)cc1NC(=O)C(C)C,-26%,1%[38.3 µM],17,-106*,nt
CCOC(=O)c1[nH]c(C)c(C(=O)c2cc(F)ccc2F)c1C,-13%,5%[38.3 µM],14,-95*,-2%
SMILES,ALOX12 inhib,IMPase Li inh,IMPase inh,PNC inhibitor,15-hLO-2 inh
Fc1ccccc1NC(=S)NCCc1ccccc1,-5%,-6%[38.3 µM],3,?,-15%
O=C(CSCc1ccc(Br)cc1)Nc1ccc(S(=O)(=O)N2CCOCC2)cc1,-5%,-1%[38.3 µM],9,39,-6%
O=C(NC1CCCCC1)C(c1cccs1)N(C(=O)c1ccco1)c1ccc2c(c1)OCCO2 (stereo not given),-2%,7%,-12,-100*,nt
CCCOc1ccc(C(=O)Nc2nc(C)c(Cc3ccc4c(c3)OCO4)s2)cc1,1%,10µM*,nt,?,nt
CCOC(=O)c1ccc(NC(=O)c2cc3c(n(-c4ccc(C)cc4)c2=O)CC(C)(C)CC3=O)cc1,nt,nt,-1,nt,nt
O=C(Nc1ccc2c(c1)OCCO2)NC1CCCCC1,1%,-4%[38.3 µM],6,?,8%[2.29 µM]
CCN(CC)CCCNc1nc(-c2ccccc2)nc2ccccc12,16%,10%,-6,-100*,nt
O=c1c(-c2cc(F)cc(F)c2)nc2cnc(Nc3ccccc3)nc2n1C[C@H]1CCCO1,nt,-30%,nt,nt,5%
